Bioassay records (PubChem BioAssay)
Compounds with a hit are over-represented: about 3.9% of the library has one in this group of screens.
GDH-TPI counter = GDH-TPI coupled enzyme inhibition counter-screen | GDH-TPI coupled enzyme counterscreen, NADH absorbance | inhibition, % at 4.8 µM | 360,000 compounds, 1.2% hits; in the data active = inhibition above about 30%;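 also: 0% = DMSO wells and 100% = wells lacking the enzyme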
BH1578 lux ind = inducers of Vibrio cholerae quorum light production without autoinducers; V. cholerae BH1578 lux reporter, luminescence, 6 h; activation, % at 18.7 µM; 350,000 compounds, 0.16% hits; in the data active = activation mostly above about 9.7%, no sharp cut-off
3CLpro inhibitor = SARS-CoV 3CLpro protease inhibition | recombinant SARS-CoV 3CLpro, quenched FRET peptide cleavage | P0C6X7 | inhibition, % at 6 µM | 290,000 compounds, 0.14% hits | AID 1706; in the data active = inhibition above about 12%
PrPC TRFRET = inhibitors of human cell surface prion protein PrPC; P04156; TR-FRET read-out; inhibition, % at 13.8 µM; 370,000 compounds, 0.43% hits; AID 720596; in the data active = inhibition above about 24%; also: 0% = median of the test wells and 100% = reference compound wells
Mtb FBA inh = inhibits M. tuberculosis FBA enzyme. inhibition, % at 1 µM. AID 588726. P9WQA3. purified M. tuberculosis FBA, fluorescence read-out. 360,000 compounds, 2.3% hits; in the data active = inhibition above about 27%;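 also: 0% = vehicle and 100% = reference inhibitor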
Target sequence (P9WQA3 whole entry, looked up): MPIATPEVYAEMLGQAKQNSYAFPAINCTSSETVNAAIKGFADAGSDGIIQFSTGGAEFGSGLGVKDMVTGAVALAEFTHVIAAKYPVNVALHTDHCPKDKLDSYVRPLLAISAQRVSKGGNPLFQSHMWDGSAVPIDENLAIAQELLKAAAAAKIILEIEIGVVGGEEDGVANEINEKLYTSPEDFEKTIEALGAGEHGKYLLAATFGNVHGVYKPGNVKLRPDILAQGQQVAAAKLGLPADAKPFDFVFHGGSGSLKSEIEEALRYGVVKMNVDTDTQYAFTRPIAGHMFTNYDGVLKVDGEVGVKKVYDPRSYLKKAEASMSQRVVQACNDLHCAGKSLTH
Starred values were filed as active, the others as inactive.

`COc1ccc(CNC(=O)OC2CC3CC2[C@H]2CCCCN2C3=O)cc1` (stereo partly specified) gave PrPC TRFRET 0.0.
Screening N=C1/C(=C\c2coc3ccccc3c2=O)C(=O)N=C2SC(c3ccncc3)=NN12 returned GDH-TPI counter 32.1*, BH1578 lux ind -0.9, 3CLpro inhibitor 4.2, PrPC TRFRET -10.8 and Mtb FBA inh 7.8.
For O=C(c1ccc(C(F)(F)F)cc1)n1ccc(-c2cccs2)n1 the results were GDH-TPI counter -4.9, BH1578 lux ind 0.6, 3CLpro inhibitor 3.5, PrPC TRFRET -3.0 and Mtb FBA inh 2.5.
For CN(C(=O)COC(=O)C(C)(C)Oc1ccc(Cl)cc1)c1c(N)n(Cc2ccccc2)c(=O)[nH]c1=O the results were GDH-TPI counter 1.4, BH1578 lux ind -1.1, PrPC TRFRET -1.9 and Mtb FBA inh 3.4.
N=c1c(C(=O)NCC2CCCO2)cc2c(=O)n3ccccc3nc2n1Cc1ccccc1Cl (stereo unspecified) was read as GDH-TPI counter 5.6, BH1578 lux ind 6.7, 3CLpro inhibitor 4.2, PrPC TRFRET -27.4 and Mtb FBA inh 166.4*.
For Cc1cc2c(cc1C)C(c1cc(Br)ccc1F)CC(=O)N2 (stereo unspecified) the results were GDH-TPI counter 7.2, BH1578 lux ind -0.2, 3CLpro inhibitor 7.0, PrPC TRFRET 8.9 and Mtb FBA inh -0.2.
`Cc1csc(NC(=O)/C=C/c2ccc3c(c2)OCO3)n1` gave GDH-TPI counter 35.4*, BH1578 lux ind -0.3, 3CLpro inhibitor -1.2, PrPC TRFRET -4.7 and Mtb FBA inh -1.2.
For O=C(O)c1cc2c(s1)-c1ccccc1OC2 the results were GDH-TPI counter 22.7, BH1578 lux ind -2.2, 3CLpro inhibitor 4.8, PrPC TRFRET 2.6 and Mtb FBA inh active.
For Cc1ccc(NC(=O)/C(C#N)=C/c2ccc(C)s2)c(C)c1 the results were GDH-TPI counter 25.1, BH1578 lux ind inactive, 3CLpro inhibitor 2.1, PrPC TRFRET 2.5 and Mtb FBA inh 2.9.
For COc1ccc2nc(N/C(N)=N/C(=S)Nc3c(C)cccc3C)nc(C)c2c1 the results were GDH-TPI counter -1.0, BH1578 lux ind -0.3, 3CLpro inhibitor 4.5, PrPC TRFRET 0.6 and Mtb FBA inh 16.7.
For O=C(Nc1ccc(Cl)c(C(=O)N2CCOCC2)c1)c1ccccc1 the results were GDH-TPI counter -6.9, BH1578 lux ind -0.6, 3CLpro inhibitor -5.4, PrPC TRFRET 4.0 and Mtb FBA inh -0.2.
CCCC(=O)Nc1ccc(-c2nc3cc(C)c(C)cc3o2)c(O)c1 was read as GDH-TPI counter 7.6, BH1578 lux ind -0.6, 3CLpro inhibitor -3.0, PrPC TRFRET 3.6 and Mtb FBA inh 2.3.
Cc1ccc(-c2cc(C(=O)N3CC(C)OC(C)C3)c3ccccc3n2)o1 (stereo unspecified) was read as GDH-TPI counter 11.7, BH1578 lux ind 0.9, PrPC TRFRET -1.4 and Mtb FBA inh 145.5*.
For Nc1ccc(-c2nc3ccc(N)cc3[nH]2)cc1 the results were GDH-TPI counter 17.9, BH1578 lux ind inactive, 3CLpro inhibitor -3.6, PrPC TRFRET -4.9 and Mtb FBA inh active.
Screening CCN1CCCC1CNC(=O)Cn1nc(C)n2c(cc3cc(F)ccc32)c1=O (stereo unspecified) returned GDH-TPI counter 7.7, BH1578 lux ind 0.4, 3CLpro inhibitor 5.7, PrPC TRFRET -9.4 and Mtb FBA inh 12.7.
Screening CC(C)(C)c1ccccc1OCCCCCNCCO returned GDH-TPI counter -1.9, BH1578 lux ind -0.2, 3CLpro inhibitor -6.7, PrPC TRFRET -10.0 and Mtb FBA inh 0.2.
CCOc1ccc(NC(=O)Nc2cc(-c3ccccc3)sc2C(=O)OC)cc1 was read as GDH-TPI counter 9.9, BH1578 lux ind -0.3, 3CLpro inhibitor -3.3, PrPC TRFRET 1.5 and Mtb FBA inh 0.6.
COc1ccc(-c2coc3c(C(=O)NCc4ccc(C(F)(F)F)cc4)cccc23)c(C)c1 was read as GDH-TPI counter -9.6, BH1578 lux ind 0.3, PrPC TRFRET 3.4 and Mtb FBA inh -0.7.
COc1ccc(C(=O)OCCCN(C)C2CN(Cc3cn(Cc4ccccc4C(F)(F)F)nn3)S(=O)(=O)C2)cc1OC (stereo unspecified) was read as PrPC TRFRET -2.7.
For COc1cc(/C=N/Nc2nn3cnnc3c3ccccc23)ccc1O the results were GDH-TPI counter 31.8*, BH1578 lux ind -2.7, 3CLpro inhibitor -5.5, PrPC TRFRET -2.3 and Mtb FBA inh -0.7.
Screening Nc1nc(N)c2[nH]c(-c3ccccc3)nc2n1 returned GDH-TPI counter 10.8, BH1578 lux ind 1.6, 3CLpro inhibitor 4.9, PrPC TRFRET 3.3 and Mtb FBA inh active.
For CN(C)N=Nc1nc2c(c(=O)n(C)c(=O)n2C)n1C the results were GDH-TPI counter 34.0*, BH1578 lux ind inactive, 3CLpro inhibitor -2.8, PrPC TRFRET -9.9 and Mtb FBA inh -0.2.
Screening O=C(NCCN1CCOCC1)c1ccc([N+](=O)[O-])cc1[N+](=O)[O-] returned GDH-TPI counter -1.8, BH1578 lux ind inactive, 3CLpro inhibitor -0.9, PrPC TRFRET -59.2 and Mtb FBA inh -0.1.
`COc1ccc(/C=N/NC(=O)c2[nH]c3ccc(Br)cc3c2-c2ccccc2)c(C(=O)O)c1OC` gave GDH-TPI counter 38.8*, BH1578 lux ind -0.6, 3CLpro inhibitor 0.9, PrPC TRFRET 7.5 and Mtb FBA inh 6.7.
For Cc1cc(O)c(C(C)C)cc1N=Cc1ccc([N+](=O)[O-])cc1 the results were GDH-TPI counter 9.7, BH1578 lux ind 4.5, PrPC TRFRET -5.7 and Mtb FBA inh -1.9.
Cc1cc(C)c2cc(C(c3nnnn3C3CCCC3)N3CCOCC3)c(=O)[nH]c2c1 (stereo unspecified) was read as GDH-TPI counter 16.8, BH1578 lux ind -0.4, 3CLpro inhibitor -0.1, PrPC TRFRET -1.8 and Mtb FBA inh 2.8.
O=C(O)c1cc2ccc3ccccc3c2oc1=O was read as GDH-TPI counter 10.2, BH1578 lux ind -0.8, 3CLpro inhibitor 0.5, PrPC TRFRET -9.8 and Mtb FBA inh 196.2*.
`CC1OC(Oc2ccc3ccc(=O)oc3c2-c2c(O)ccc3cc(Oc4ccc5ccc(=O)oc5c4)c(=O)oc23)C(O)C(O)C1O` (stereo unspecified) gave GDH-TPI counter 45.3*, BH1578 lux ind inactive, 3CLpro inhibitor 2.2, PrPC TRFRET -17.6 and Mtb FBA inh 2.6.
Cn1c(C(=O)O)cnc1Sc1ncc(C(F)(F)F)cc1Cl was read as GDH-TPI counter 2.5, BH1578 lux ind 1.6, 3CLpro inhibitor 2.0, PrPC TRFRET -6.1 and Mtb FBA inh 0.8.
For CN(C)c1ccc(/C=[N+](\[O-])C2SC(=S)N(C)C2(C)C)cc1 (stereo unspecified) the results were GDH-TPI counter 34.3*, BH1578 lux ind -0.2, 3CLpro inhibitor -2.8, PrPC TRFRET -0.5 and Mtb FBA inh -3.1.
`COC(=O)C12CCc3c(ccc4cc(OC)ccc34)C1=CC(=O)C2` (stereo unspecified) gave GDH-TPI counter 45.4*, BH1578 lux ind -1.3, PrPC TRFRET -7.4 and Mtb FBA inh active.
CCOc1ccccc1-n1c(N)c(C(N)=O)sc1=S was read as GDH-TPI counter 31.5*, BH1578 lux ind -1.0, 3CLpro inhibitor -1.9, PrPC TRFRET -14.9 and Mtb FBA inh -1.9.
For Cc1ccc(C2=N/C(=C/N3CCOCC3)C(=O)O2)cc1 the results were GDH-TPI counter 38.0*, BH1578 lux ind 3.8, 3CLpro inhibitor -5.5, PrPC TRFRET -16.2 and Mtb FBA inh 5.1.
For CC(=O)c1ccc(NC(=O)CN2C(=O)NC3(CCc4ccccc43)C2=O)cc1 (stereo unspecified) the results were GDH-TPI counter -3.5, BH1578 lux ind 0.0, PrPC TRFRET -1.6 and Mtb FBA inh -2.3.
